Experimental data as given in the supplement of paper PMC10338343.
± gives the standard deviation.

The sequences below were run on MILI (PIWIL2) piRISC loaded with L1MC piRNA (26 nt) (assay: pre-steady-state target cleavage rate (min^-1); guide: L1MC piRNA 5'p-UAACUAAAUACUAUGCAAGCUGUAGG; MIWI and MILI are mouse PIWI proteins and EfPiwi is from a freshwater sponge; tags in brackets are library labels; higher = faster piRNA-guided slicing of the target). Details: auxiliary factor: 500 nM mouse GTSF1.
Summary of the method: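 Cleave-'n-Seq: a transcribed, DNA-blocked target RNA library (0.1 nM) was mixed with 1 nM active affinity-purified piRISC carrying one synthetic guide, with or without 500 nM GTSF1 partner protein, in HEPES–potassium acetate buffer at 33 °C for 0–8 or 0–960 min. Uncleaved targets were sequenced and normalised to depth and to weakly complementary targets. Three trials were pooled, and k3 was capped at 0.0001 min^-1. The pre-steady-state cleavage rate came from a burst-and-steady-state fit.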
For UCCUGGAACAGCUUGGUUAGUAUUUAGAAA, the “pre-steady-state target cleavage rate” value was 0.16 ± 0.04.
In the case of UCCUGGAUCAGCUUGCAUAGUAUUAUCUAA, the “pre-steady-state target cleavage rate” value is reported as 0.0859 ± 0.021.
For UCCUGGAUGUCGUUGCUUAGUAUUUAGAUA, the “pre-steady-state target cleavage rate” value was 0.0162 ± 0.0057.
UCCUGCUACUCGUUGCAUAGUAUUUACAAA was tested, and the “pre-steady-state target cleavage rate” value was 0.0703 ± 0.016.
For UCCUGGUACACCUUGCAUACUAUUUAGUUA, the “pre-steady-state target cleavage rate” value was 0.228 ± 0.072.
UCCUCCUACAGCUUGCAAAGUAUUUUGUUA was tested, and the “pre-steady-state target cleavage rate” value was 0.0808 ± 0.011.
UCCUGGAUGUCGAACGUAUGUAUUUAGUAUA was tested, and the “pre-steady-state target cleavage rate” value was under 0.0001.
UCCUGGAUCAGCUUGCAUAGUAAAAAGAAA was tested, and the “pre-steady-state target cleavage rate” value was 0.0472 ± 0.015.
With UCCUGGAUCAGCUUGCAUUGUAUUUACUUA the “pre-steady-state target cleavage rate” value was 0.146 ± 0.027.
With UCCUCCUACAGCUUGCAAUGUAUUUACAAA the “pre-steady-state target cleavage rate” value was 0.0431 ± 0.011.
For UCCUGGAUCAGGAUGCAUAGUAUUUAGAAA, the “pre-steady-state target cleavage rate” value was 0.0525 ± 0.011.
For UCCUGGAUGUCCUUCGAUAGUAUUUAGUUA, the “pre-steady-state target cleavage rate” value was 0.00794 ± 0.0037.
In the case of UCCUGCUACAGCUUGCUUAGUAUUUACAAA, the “pre-steady-state target cleavage rate” value is reported as 0.0114 ± 0.0054.
In the case of UCCUGGAACAGCUUGCAUACUAUUUACAAA, the “pre-steady-state target cleavage rate” value is reported as 0.0166 ± 0.0064.
In the case of UCCUGCUACAGCUUGCAUAGUAUUAUCUAA, the “pre-steady-state target cleavage rate” value is reported as 0.0551 ± 0.014.
UCCUGGAUGUCGAAGCAUAGUAUUGAGUUA was tested, and the “pre-steady-state target cleavage rate” value was 0.00685 ± 0.0034.
With UCCUGGAUGUGCUUGCAUAGUAUUUACAUA the “pre-steady-state target cleavage rate” value was 0.0112 ± 0.0044.
In the case of UCCUGGAACAGCUUGCAUAGUAAAAACAAA, the “pre-steady-state target cleavage rate” value is reported as 0.0763 ± 0.031.
In the case of UCCUGCUACAGCUUGCAUAGAAUUUAGAAA, the “pre-steady-state target cleavage rate” value is reported as 0.0373 ± 0.015.
UCCUGGAUCAGCUUGCAUAUGUAUUUAGUUA was tested, and the “pre-steady-state target cleavage rate” value was 0.00465 ± 0.0046.
With UCCUGGAUGUCGAUGCAUAGUAUUUACUUA the “pre-steady-state target cleavage rate” value was 0.0276 ± 0.01.
In the case of UCCUGGAUGUCGAAGUCAUAGUAUUUAGUUA, the “pre-steady-state target cleavage rate” value is reported as 0.00447 ± 0.003.
With UCCUGGAUGAGCUUGCAUAGUAAUUUGUUA the “pre-steady-state target cleavage rate” value was 0.0508 ± 0.018.
For UCCUGGAUGUCCUUGCAUAGUAUUUACAUA, the “pre-steady-state target cleavage rate” value was 0.039 ± 0.013.
In the case of UCCUGGAUGUCGAACGUAUCUAUUUCAGUUA, the “pre-steady-state target cleavage rate” value is reported as under 0.0001.
For UCCUCCUACAGCUUCGAUAGUAUUUACAAA, the “pre-steady-state target cleavage rate” value was 0.0556 ± 0.016.
UCCUGGAUCAGCUUGCAUAGUAAUUUGUUA was tested, and the “pre-steady-state target cleavage rate” value was 0.114 ± 0.025.
In the case of “UCCUGGAUCAGCUUGCAUAGUUAAAUCAAA [g10:g22:cont:t1A]”, the “pre-steady-state target cleavage rate” value is reported as 0.00426 ± 0.0036.
For UCCUGGAUCAGCUUGCAUUGAAUUUAGUUA, the “pre-steady-state target cleavage rate” value was 0.0248 ± 0.0084.
UCCUCCUACAGGAAGCAUAGUAUUUAGAAA was tested, and the “pre-steady-state target cleavage rate” value was 0.107 ± 0.017.
With UCCUGGAUGUCGUUGCAUAGUAUUAUGUUA the “pre-steady-state target cleavage rate” value was 0.156 ± 0.045.
With UCCUGGUACAGCAAGCAUAGUAUUUUCAAA the “pre-steady-state target cleavage rate” value was 0.0777 ± 0.022.
UCCUGGAUGUCGAUGCAUAGUAUUUAAUUA was tested, and the “pre-steady-state target cleavage rate” value was 0.0256 ± 0.0092.
With UCCUGGAUGUCGAAGCUUAGUAUUUAGUUA the “pre-steady-state target cleavage rate” value was 0.00685 ± 0.0029.
With UCCUGGAUGUGCUUGCAUAGUAAUUAGUAA the “pre-steady-state target cleavage rate” value was 0.0721 ± 0.018.
In the case of UCCUGGAUCACCUUGCAUAGUUUUUAGUUA, the “pre-steady-state target cleavage rate” value is reported as 0.016 ± 0.0061.
With UCCUGGAUGUCGAUGCAUAGAAUUUAGUUA the “pre-steady-state target cleavage rate” value was 0.0057 ± 0.0026.
UCCUCCUACACCUUGCAUAGUAUUUUCAAA was tested, and the “pre-steady-state target cleavage rate” value was 0.0721 ± 0.021.
